Shown are actives, neighbours in structure and some others; about 2.6% of the full set was active somewhere.
SIAE inh: inhibitors of human sialic acid acetylesterase SIAE. SIAE FP-Rh probe binding, fluorescence polarization. Q9HAT2. inhibition, % at 9.66 µM. AID 1053197. hit rate 0.69% among 370,000;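 active means inhibition above a cutoff: mean of compounds within the control limits plus 3 SD of those, cut at about 17% in these data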
PRMT1 inh: blocks human protein arginine methyltransferase 1; hit rate 1.3% among 370,000; recombinant PRMT1, activity-based probe fluorescence polarization; Q99873; inhibition, % at 2.79 µM;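 active means inhibition above about 21% made by adding two undisclosed values, limit read from the data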
Target sequence (Q99873 whole entry, looked up): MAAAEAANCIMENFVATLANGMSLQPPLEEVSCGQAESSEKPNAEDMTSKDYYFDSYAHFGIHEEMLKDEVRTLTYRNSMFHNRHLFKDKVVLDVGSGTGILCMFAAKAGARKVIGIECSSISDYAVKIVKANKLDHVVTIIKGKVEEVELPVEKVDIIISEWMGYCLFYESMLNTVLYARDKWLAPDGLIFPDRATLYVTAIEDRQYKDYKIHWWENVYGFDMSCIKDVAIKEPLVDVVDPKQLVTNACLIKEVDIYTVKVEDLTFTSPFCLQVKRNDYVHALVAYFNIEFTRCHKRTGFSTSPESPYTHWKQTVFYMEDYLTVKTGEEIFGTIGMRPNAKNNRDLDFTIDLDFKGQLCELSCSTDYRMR
Fam108B counter: blocks mouse Fam108B hydrolase in RBBP9 counter-screen; AID 1947; inhibition, % at 9.51 µM; hit rate 0.33% among 300,000; recombinant Fam108B, FP-Rh probe fluorescence polarization;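 active means inhibition above the screen mean inhibition plus 3 SD, computed separately per campaign, cut at about 18% in these data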;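 further: inhibitors lower polarization as less probe binds the enzyme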
TCR CD3 inh: human TCR-CD3 binding inhibition; inhibition, % at 9.4 µM; TAMRA-labeled TCR probe fluorescence, biochemical; hit rate 0.37% among 360,000; AID 651800; in the data active means inhibition above about 19%;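 further: recombinant mutant TCR 2C K166C tagged with TAMRA read by polarization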
PME-1 primary: PME-1 (human) inhibition; inhibition, % at 5.9 µM; AID 2130; recombinant PME-1, FP-Rh probe fluorescence polarization; Q9Y570; hit rate 0.53% among 320,000;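 active means inhibition above the campaign mean of all compounds plus 3 SD, cut at about 26% in these data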;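 further: competitive labeling of PME-1 active site by serine hydrolase directed probe; inhibitors block probe labeling so polarization falls and inhibition rises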
PAD4 FP inh: blocks human protein arginine deiminase 4; recombinant PAD4, RCA probe fluorescence polarization; inhibition, % at 6.36 µM; hit rate 0.41% among 330,000;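 active means percent inhibition above a cutoff equal to the mean of all tested compounds plus 3 SD, cut at about 15% in these data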
Large screens that a line does not name were inactive.

COc1ccc(Cn2ccc3ccc(-c4ccc5ccn(C(=O)c6ccccc6C)c5c4)cc32)cc1	none (no result: Fam108B counter, TCR CD3 inh, PME-1 primary, PAD4 FP inh)
CCN1C(=O)CC(N2CCC(c3nc4ccccc4[nH]3)CC2)C1=O (stereo not given)	none
O=C(O)c1cccc(N2C(=O)c3cc([N+](=O)[O-])cc4cc([N+](=O)[O-])cc(c34)C2=O)c1	PAD4 FP inh 42
C[C@@H]1O[C@@H](Oc2c(-c3cc(O)c(O)c(O)c3)oc3cc(O)cc(O)c3c2=O)[C@H](O)[C@H](O)[C@H]1O	PRMT1 inh 37
COC(=O)[C@H](CC(C)C)N(Cc1cn(CC2CCCCC2)nn1)S(=O)(=O)c1ccccc1Br	none (no result: Fam108B counter, TCR CD3 inh, PME-1 primary, PAD4 FP inh)
Cc1ccc[n+](C2C(c3ccc([N+](=O)[O-])cc3)C(C#N)=C([S-])NC2(O)C2CC2)c1 (stereo not given)	PRMT1 inh 23
O=C(Nc1cccc(-c2cnc3ccccc3n2)c1)c1ccco1	none
O=C(CCc1ccccc1)N[C@H]1C(=O)CCC[C@]12C(=O)N(Cc1ccccc1)c1ccccc12	none (no result: Fam108B counter, TCR CD3 inh, PME-1 primary, PAD4 FP inh)
CCOC(=O)C1CCN(C2CC(=O)N(c3cccc(Cl)c3)C2=O)CC1 (stereo not given)	PRMT1 inh 22
CCCCNC(=O)C[C@H]1C[C@@]2(C(=O)OC)C(=C[C@H](C(C)(C)C)O[C@@H]2C)N(Cc2ccc(Cl)cc2Cl)C1=O	none (no result: Fam108B counter, TCR CD3 inh, PME-1 primary, PAD4 FP inh)
COc1cc(C2OC(=O)c3ccccc3S2)cc(OC)c1OC (stereo not given)	none
CC(=O)c1cccc(S(=O)(=O)NC2CC2)c1	PRMT1 inh 23
Cc1cc(NS(=O)(=O)c2ccc(NC(=O)/C=C/c3ccccc3)cc2)nc(C)n1	none (no result: Fam108B counter, PME-1 primary)
CCCN(CCC)S(=O)(=O)c1ccc(C(=O)OCCN2C(=O)c3cccc4c(N5CCOCC5)ccc(c34)C2=O)cc1	none (no result: SIAE inh, PRMT1 inh, TCR CD3 inh)
COc1ccc(-c2nnc(SCC(=O)N/N=C(\C)c3ccc(-c4ccccc4)cc3)n2-c2ccc(C)cc2)cc1	none (no result: Fam108B counter, TCR CD3 inh, PME-1 primary, PAD4 FP inh)
CCN(CC)C(=O)c1csc(Nc2cccc3ccccc23)n1	PME-1 primary 37
O=c1c(O)c(-c2ccc(O)cc2)oc2cc(O)cc(O)c12	SIAE inh 21
COc1cc(C(=O)NC2CCCCN(C(C)C)C2=O)cc(OC)c1OC (stereo not given)	none (no result: Fam108B counter, TCR CD3 inh, PME-1 primary, PAD4 FP inh)
Cc1ccc(S(=O)(=O)CCC(=O)NCCN2C(=O)S/C(=C\c3ccccc3)C2=O)cc1	PME-1 primary 35
Nc1c(C(=O)Nc2cccc(C(=O)O)c2)sc2nc3c(cc12)CCCC3	PME-1 primary 26
CCOc1cc(/C=N/Nc2nnc(C)n2N)ccc1OC(C)=O	none (no result: Fam108B counter, PME-1 primary, PAD4 FP inh)
CN(C)c1ccc(C=Nc2ccccc2)cc1	none
Cc1ccc(S(=O)(=O)N2CCCCC2)cc1NC(=O)CCc1nc2ccccc2c(=O)[nH]1	PRMT1 inh 22
CCOC(=O)C1=C(C)N(c2ccccc2)C(=O)/C1=C\c1ccc(O)c(OC)c1	PRMT1 inh 42
O=C1CC(Sc2ccc(Cl)cc2)C(=O)N1Cc1ccncc1 (stereo not given)	none
COc1cc2c(c(OC)c1OC)-c1ccc(NC(=O)c3ccc(F)cc3)c(=O)cc1[C@@H](NC(C)=O)CC2	Fam108B counter 25, PME-1 primary 31
CC(C)(C)c1cc(C(c2cccnc2)N2CCN(CCO)CC2)cc(C(C)(C)C)c1O (stereo not given)	PRMT1 inh 22
Cc1ccc(S(=O)(=O)N2CCCCC2)cc1NC(=O)c1ccc2c(c1)OCO2	none
O=C(c1ccc(F)cc1)n1ccc2ccc(-c3ccc4ccn(Cc5ccccc5)c4c3)cc21	none (no result: Fam108B counter, TCR CD3 inh, PME-1 primary, PAD4 FP inh)
CN(C)c1cccc(-c2cnc(N3CCC(C(N)=O)CC3)s2)c1	none (no result: Fam108B counter, TCR CD3 inh, PME-1 primary, PAD4 FP inh)
O=C(C=C1SCCS1)/C=C/c1ccco1	PRMT1 inh 22
CCN(CC)C(=O)c1ccc(C(CCOC(=O)Oc2ccccc2)c2ccc(OC)cc2)cc1 (stereo not given)	none (no result: Fam108B counter, TCR CD3 inh, PME-1 primary, PAD4 FP inh)
Cc1cccc(C(=O)Nc2cccc3cccnc23)c1	none (no result: Fam108B counter, PME-1 primary, PAD4 FP inh)
Cc1cc(NC(=O)c2ccc(NS(=O)(=O)c3ccc(C)c(C)c3)cc2)no1	none (no result: Fam108B counter, TCR CD3 inh, PME-1 primary, PAD4 FP inh)
CCN(CC(=O)Nc1c(F)cccc1F)C(=O)CCc1ccc(OC)cc1	PME-1 primary 41
CCn1c(SCc2ccccc2Cl)nnc1-c1ccccc1OC	none (no result: Fam108B counter, TCR CD3 inh, PME-1 primary, PAD4 FP inh)
Cc1cccc2cc(C#N)c(SCC#N)nc12	PME-1 primary 31
O=C(Nc1cccs1)Nc1ccc(Br)cc1F	SIAE inh 20
CCc1nnc(NC(=O)CSc2nc(C)c3c(c2C#N)CCCC3)s1	PME-1 primary 33 (no result: SIAE inh, PRMT1 inh, TCR CD3 inh)
C[N+](C)(C)CCCCCCC(=O)/C=N/O	none
COc1ccc(S(=O)(=O)N2CCC(C(=O)N(C)Cc3ccc(C)o3)CC2)cc1OC	PRMT1 inh 24 (no result: Fam108B counter)
CCN(CC)c1ccc(/C=N/N(c2ccccc2)c2ccccc2)c(O)c1	none
O=C(CSC1=NS(=O)(=O)c2ccccc21)Nc1ccccc1	PRMT1 inh 63
Cc1cc([N+](=O)[O-])ccc1-c1ccc(C2Nc3ccccc3C(=O)N2O)o1 (stereo not given)	PME-1 primary 37
CC(=O)c1cc(F)c(N2CCN(CCC#N)CC2)cc1C	SIAE inh 27
COc1ccc(-n2ccnc(SCC(=O)NC3CCCC3)c2=O)cc1	none
Cc1ccccc1OCC(=O)NC(=S)Nc1cccc2cc(O)ccc12	PME-1 primary 28
Nc1c(N=Nc2ccccc2F)c(=O)[nH]n1-c1ccccc1	PME-1 primary 36
N#CCC(=O)Nc1ccc(C(=O)OCc2ccccc2Oc2ccccc2)cc1	PME-1 primary 38
O=C1c2ccccc2C(=O)c2c1ccc(O)c2O	SIAE inh 19 (no result: PRMT1 inh, Fam108B counter, PME-1 primary, PAD4 FP inh)
CCN1/C(=C/C=C/c2oc3ccc4ccccc4c3[n+]2CC)Oc2ccc3ccccc3c21	Fam108B counter 118 (no result: SIAE inh, PRMT1 inh, TCR CD3 inh)
CC1(C(=O)NCc2cccc(C(F)(F)F)c2)CCN1Cc1ccc(-c2ccccc2)o1 (stereo not given)	PRMT1 inh 22 (no result: Fam108B counter, PME-1 primary, PAD4 FP inh)
Cc1ccnc(NC(=S)N2CCC(Nc3cccc(C(F)(F)F)c3)CC2)c1	none (no result: Fam108B counter, TCR CD3 inh, PME-1 primary, PAD4 FP inh)
C=CCN(CC=C)C(=S)Nc1ccc2nsnc2c1	PRMT1 inh 28
c1ccc(-c2c[nH]c3ccc(OCc4ccc5ccccc5n4)c(-c4ccccc4)c23)cc1	none (no result: Fam108B counter, TCR CD3 inh, PME-1 primary, PAD4 FP inh)
COc1cc2c(C#N)c(N3CCN(c4ccccc4OC)CC3)nc(N)c2c(N)n1	PME-1 primary 73
N#Cc1ccc(OC[C@@H](O)CN2CCC(C(O)(c3ccccc3)c3ccccc3)CC2)cc1	none (no result: Fam108B counter, TCR CD3 inh, PME-1 primary, PAD4 FP inh)
O=C(NCC(c1ccccc1)c1ccccc1)[C@H](Cc1c[nH]c2ccccc12)NC1(C(=O)NC2CCCCC2)CCN(Cc2ccccc2)CC1	none (no result: Fam108B counter, TCR CD3 inh, PME-1 primary, PAD4 FP inh)
C=CCNC(=S)N(C)[C@H]1C[C@H]2c3[nH]c4cccc(-c5cccc(F)c5)c4c3CCN2C(=O)[C@H]1[C@H](C)O	none (no result: Fam108B counter, TCR CD3 inh, PME-1 primary, PAD4 FP inh)
Cc1onc(NC(=O)NC(=O)c2c(Cl)cccc2Cl)c1Br	PME-1 primary 26
Cc1ccc(S(=O)(=O)c2nc(-c3ccco3)oc2SCC(N)=O)cc1	PRMT1 inh 21
CCOC(=O)C1Nc2ccc(C)cc2C2C=CCC12 (stereo not given)	PRMT1 inh 23
Cc1nnc(SCC(=O)Nc2nc3ccccc3s2)n(N)c1=O	none
